Of roughly 7,900 targets only a part is listed; those with a hit were picked by preference. About 0.6% of all pairs of compound and target were hits.

Sequence of UniProt Q8TEH3 (Q8TEH3 whole entry, looked up): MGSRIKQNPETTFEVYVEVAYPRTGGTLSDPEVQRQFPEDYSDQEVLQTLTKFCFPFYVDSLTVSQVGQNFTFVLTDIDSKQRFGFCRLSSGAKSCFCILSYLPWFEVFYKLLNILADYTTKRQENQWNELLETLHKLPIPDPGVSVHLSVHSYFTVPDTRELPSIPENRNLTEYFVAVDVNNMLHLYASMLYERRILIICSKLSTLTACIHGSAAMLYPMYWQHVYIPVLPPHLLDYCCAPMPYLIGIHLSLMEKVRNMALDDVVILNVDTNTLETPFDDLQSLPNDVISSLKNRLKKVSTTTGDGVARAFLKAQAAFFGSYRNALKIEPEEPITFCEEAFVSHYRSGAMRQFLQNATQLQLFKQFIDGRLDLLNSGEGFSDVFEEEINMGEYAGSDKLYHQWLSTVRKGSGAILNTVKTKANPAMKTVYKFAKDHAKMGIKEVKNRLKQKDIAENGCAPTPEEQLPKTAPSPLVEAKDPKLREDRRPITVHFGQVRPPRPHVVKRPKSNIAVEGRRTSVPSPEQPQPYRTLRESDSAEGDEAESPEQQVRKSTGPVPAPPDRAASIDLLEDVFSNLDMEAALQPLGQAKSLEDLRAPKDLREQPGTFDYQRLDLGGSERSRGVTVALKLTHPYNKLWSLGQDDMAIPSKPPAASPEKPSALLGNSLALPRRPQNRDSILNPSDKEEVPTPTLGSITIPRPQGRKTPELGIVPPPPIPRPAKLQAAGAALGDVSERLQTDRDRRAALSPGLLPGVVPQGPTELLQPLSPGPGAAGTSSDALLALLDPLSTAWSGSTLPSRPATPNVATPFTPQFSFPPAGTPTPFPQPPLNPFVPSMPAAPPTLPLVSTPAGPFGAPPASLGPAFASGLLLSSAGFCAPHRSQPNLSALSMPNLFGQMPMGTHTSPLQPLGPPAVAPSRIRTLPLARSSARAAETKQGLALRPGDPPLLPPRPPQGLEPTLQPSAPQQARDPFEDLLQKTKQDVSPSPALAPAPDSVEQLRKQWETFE
Sequence of UniProt Q5JWR5 (Q5JWR5 whole entry, looked up): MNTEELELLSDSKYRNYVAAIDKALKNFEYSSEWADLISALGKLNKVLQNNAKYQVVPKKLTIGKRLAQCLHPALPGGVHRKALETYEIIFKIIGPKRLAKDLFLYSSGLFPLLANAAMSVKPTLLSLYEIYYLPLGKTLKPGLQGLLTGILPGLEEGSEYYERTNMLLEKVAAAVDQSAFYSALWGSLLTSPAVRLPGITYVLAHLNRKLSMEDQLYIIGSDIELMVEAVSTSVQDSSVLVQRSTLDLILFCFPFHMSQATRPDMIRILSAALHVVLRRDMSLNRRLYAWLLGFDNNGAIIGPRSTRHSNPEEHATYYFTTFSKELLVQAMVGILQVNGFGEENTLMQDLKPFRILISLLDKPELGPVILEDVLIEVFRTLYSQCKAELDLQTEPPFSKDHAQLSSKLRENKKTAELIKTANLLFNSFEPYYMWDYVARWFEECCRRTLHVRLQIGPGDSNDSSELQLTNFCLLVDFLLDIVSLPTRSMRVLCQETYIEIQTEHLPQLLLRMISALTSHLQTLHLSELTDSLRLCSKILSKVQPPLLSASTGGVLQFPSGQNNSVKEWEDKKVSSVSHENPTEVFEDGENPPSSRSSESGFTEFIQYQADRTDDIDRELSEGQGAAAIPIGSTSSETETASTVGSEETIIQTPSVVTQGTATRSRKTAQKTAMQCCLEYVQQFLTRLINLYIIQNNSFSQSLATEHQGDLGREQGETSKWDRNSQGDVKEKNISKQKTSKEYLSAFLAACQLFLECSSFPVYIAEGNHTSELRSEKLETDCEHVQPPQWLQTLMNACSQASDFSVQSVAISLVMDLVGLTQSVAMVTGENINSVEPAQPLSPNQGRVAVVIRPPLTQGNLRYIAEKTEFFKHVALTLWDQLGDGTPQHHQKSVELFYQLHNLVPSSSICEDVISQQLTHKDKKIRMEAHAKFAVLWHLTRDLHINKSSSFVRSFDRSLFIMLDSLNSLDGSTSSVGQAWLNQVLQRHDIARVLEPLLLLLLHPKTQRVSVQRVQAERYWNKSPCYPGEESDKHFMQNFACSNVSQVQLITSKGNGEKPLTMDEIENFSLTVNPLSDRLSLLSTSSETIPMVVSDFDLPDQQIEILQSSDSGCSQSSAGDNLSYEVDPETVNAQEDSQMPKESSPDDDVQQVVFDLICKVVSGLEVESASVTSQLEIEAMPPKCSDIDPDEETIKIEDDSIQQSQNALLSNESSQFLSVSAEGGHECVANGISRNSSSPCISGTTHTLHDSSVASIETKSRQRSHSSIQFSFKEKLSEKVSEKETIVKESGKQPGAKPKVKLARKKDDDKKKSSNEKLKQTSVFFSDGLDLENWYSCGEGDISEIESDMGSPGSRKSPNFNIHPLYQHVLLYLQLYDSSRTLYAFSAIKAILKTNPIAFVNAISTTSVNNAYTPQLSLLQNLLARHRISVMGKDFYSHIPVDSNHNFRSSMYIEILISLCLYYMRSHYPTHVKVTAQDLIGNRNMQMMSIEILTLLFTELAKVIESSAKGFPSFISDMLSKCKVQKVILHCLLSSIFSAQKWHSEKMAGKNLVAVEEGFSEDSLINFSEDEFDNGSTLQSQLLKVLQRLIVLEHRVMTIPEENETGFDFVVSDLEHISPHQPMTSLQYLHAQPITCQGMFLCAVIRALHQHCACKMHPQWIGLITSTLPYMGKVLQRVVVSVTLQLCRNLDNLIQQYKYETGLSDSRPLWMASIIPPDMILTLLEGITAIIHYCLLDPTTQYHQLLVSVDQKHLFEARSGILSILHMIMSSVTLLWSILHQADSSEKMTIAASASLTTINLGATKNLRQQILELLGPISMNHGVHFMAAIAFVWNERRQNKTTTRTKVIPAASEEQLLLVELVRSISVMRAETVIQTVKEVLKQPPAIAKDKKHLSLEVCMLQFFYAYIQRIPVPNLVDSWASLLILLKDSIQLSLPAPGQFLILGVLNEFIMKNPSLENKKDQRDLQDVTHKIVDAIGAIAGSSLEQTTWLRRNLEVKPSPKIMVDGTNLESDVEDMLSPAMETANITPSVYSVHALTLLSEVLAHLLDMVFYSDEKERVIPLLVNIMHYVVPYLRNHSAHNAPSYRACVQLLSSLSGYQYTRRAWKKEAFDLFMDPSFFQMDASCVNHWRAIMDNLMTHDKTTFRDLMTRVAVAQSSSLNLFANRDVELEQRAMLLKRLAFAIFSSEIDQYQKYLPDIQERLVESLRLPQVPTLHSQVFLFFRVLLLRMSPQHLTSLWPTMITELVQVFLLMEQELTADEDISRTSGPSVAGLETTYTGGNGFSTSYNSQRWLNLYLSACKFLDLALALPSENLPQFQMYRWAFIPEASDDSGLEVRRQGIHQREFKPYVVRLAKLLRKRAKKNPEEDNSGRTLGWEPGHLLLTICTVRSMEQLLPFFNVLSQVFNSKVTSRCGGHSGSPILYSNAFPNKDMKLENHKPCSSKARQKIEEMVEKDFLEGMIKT
Sequence of UniProt Q9NZJ5 (Q9NZJ5 whole entry, looked up): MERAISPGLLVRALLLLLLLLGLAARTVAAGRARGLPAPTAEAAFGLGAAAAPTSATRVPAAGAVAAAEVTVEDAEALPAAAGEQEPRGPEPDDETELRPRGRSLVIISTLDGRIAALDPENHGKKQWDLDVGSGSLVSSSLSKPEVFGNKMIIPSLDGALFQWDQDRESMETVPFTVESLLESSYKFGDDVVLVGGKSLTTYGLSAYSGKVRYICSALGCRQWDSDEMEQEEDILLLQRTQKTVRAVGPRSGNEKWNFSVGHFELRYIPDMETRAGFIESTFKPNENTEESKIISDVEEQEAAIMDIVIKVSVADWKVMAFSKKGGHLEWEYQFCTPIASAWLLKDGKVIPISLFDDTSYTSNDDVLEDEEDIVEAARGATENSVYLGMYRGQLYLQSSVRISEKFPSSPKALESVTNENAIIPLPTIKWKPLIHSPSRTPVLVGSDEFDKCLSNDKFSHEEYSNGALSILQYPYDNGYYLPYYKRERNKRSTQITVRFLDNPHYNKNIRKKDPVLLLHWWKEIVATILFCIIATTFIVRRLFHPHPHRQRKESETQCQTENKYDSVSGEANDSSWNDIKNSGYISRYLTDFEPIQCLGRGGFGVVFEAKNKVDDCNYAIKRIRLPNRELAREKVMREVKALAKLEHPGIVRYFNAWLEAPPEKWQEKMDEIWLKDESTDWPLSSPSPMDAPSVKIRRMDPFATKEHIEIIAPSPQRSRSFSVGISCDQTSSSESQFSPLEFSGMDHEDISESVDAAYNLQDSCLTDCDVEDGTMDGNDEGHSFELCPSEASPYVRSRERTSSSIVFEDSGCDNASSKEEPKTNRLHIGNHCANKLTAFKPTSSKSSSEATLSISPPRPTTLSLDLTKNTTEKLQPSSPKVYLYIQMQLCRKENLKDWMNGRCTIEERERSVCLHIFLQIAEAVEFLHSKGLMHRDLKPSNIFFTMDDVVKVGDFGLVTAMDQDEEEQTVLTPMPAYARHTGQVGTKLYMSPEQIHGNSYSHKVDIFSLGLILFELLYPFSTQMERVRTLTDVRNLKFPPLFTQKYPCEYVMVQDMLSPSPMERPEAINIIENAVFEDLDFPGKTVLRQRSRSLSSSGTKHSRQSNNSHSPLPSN
Sequence of UniProt Q4LDG9 (Q4LDG9 whole entry, looked up): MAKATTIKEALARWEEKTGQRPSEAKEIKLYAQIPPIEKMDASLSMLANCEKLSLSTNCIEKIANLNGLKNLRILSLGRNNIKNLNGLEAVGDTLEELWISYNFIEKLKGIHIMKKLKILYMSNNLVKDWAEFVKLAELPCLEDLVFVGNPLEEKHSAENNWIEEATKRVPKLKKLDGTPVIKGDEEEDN
Sequence of UniProt O75822 (O75822 whole entry, looked up): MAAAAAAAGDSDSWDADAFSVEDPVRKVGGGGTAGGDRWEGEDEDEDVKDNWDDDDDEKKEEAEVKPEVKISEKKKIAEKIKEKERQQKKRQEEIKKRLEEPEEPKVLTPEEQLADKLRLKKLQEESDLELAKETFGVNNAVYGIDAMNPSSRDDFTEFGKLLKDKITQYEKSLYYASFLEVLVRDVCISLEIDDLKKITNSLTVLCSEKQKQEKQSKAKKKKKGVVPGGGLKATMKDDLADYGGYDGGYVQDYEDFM

Compound in this experiment: C1=CC=C(C=C1)[C@H](COC2=CC3=C(C=C2)NC(=O)N3)NC(=O)C4=CC=CN(C4=O)CC5=CC(=C(C=C5)F)F
In words: log2 fold change, soluble protein after heating vs DMSO (PISA); higher = thermal stabilisation; K562 cells, 10 uM, 30 min; active = over 0.2 and 3.5 SD of the protein, either way, in both replicates (recomputed). A digest of the protocol:
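K562 cells (2×10^6 cells/mL) were treated with 10 μM compound for 30 min, and aliquots were heated for 3 min over 48°C-58°C. Pooled aliquots were extracted in PBS with 0.5% NP-40 at 4°C, and the supernatant after 21,000xg for 90 min was measured by TMTpro 16plex LC-MS/MS with channel sums equalised. Reported thermal stability, relative to control samples and from duplicates, is a log2 fold change.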
On to CYP24A1 (UniProt Q07973), for which the log2 fold change was 0.17 (inactive).

On to DOP1A (UniProt Q5JWR5), for which the log2 fold change was 0.203 (inactive).

EDRF1 (UniProt Q3B7T1): the log2 fold change was 0.043 (inactive).

ELMO1 (UniProt Q92556): the log2 fold change was -0.085 (inactive).

Regarding ENTPD7 (UniProt Q9NQZ7), the log2 fold change is 0.066 (inactive).

On to DNAL1 (UniProt Q4LDG9), for which the log2 fold change was 0.146 (inactive).

As for DDX11 (UniProt Q96FC9), the log2 fold change was -0.068 (inactive).

Consider CYB561A3 isoform 2 (UniProt Q8NBI2), for which the log2 fold change was 0.033 (inactive).

Regarding DENND1A isoform 6 (UniProt Q8TEH3), the log2 fold change was 0.152 (inactive).

DNAH5 (UniProt Q8TE73): the log2 fold change is 0.074 (inactive).

For the target CTNNBL1 (UniProt Q8WYA6), the log2 fold change was 0.029 (inactive).

In the case of DERPC (UniProt P0CG12), the log2 fold change is 0 (inactive).

Regarding EXOC6 (UniProt Q8TAG9), the log2 fold change is -0.088 (inactive).

For EIF2AK3 (UniProt Q9NZJ5), the log2 fold change is -0.473 (inactive).

With EIF3J isoform 2 (UniProt O75822), the log2 fold change is 0.092 (inactive).

Consider FAM207A (UniProt Q9NSI2), for which the log2 fold change is 0.107 (inactive).

Regarding FADS1 (UniProt F5GYH4), the log2 fold change is -0.216 (inactive).

DYNC1I2 isoform 2 (UniProt Q13409): the log2 fold change was 0.028 (inactive).

In the case of DNM2 isoform 4 (UniProt P50570), the log2 fold change is 0.015 (inactive).
